About 83,000 compounds went through this panel and 20% of them were active in at least one assay; those are over-represented in the sample as a whole.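 Percent growth is the endpoint: 0 to 100 indicates growth inhibition (40 means 60% inhibition), 0 means no net growth, and negative values indicate cell death.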 The source made the active and inactive calls.
These compounds were tested on ACHN renal (assay: NCI-60 one-dose screen, 48 h (100 = growth as untreated, 0 = no growth, -100 = all killed)). Settings: 10 µM unless noted.
Experimental: Growth inhibition of the ACHN human tumor cell line is measured as a screen for anti-cancer activity. Cells are grown in 96 well plates and exposed to the test compound for 48 hours. Compounds are tested at a single concentration, which is 10^-5 M for most compounds. The reported endpoint is percent growth (GI% or GIPRCNT), where numbers from 0 - 100% represent growth inhibition, and numbers from -100% - 0 represent cell death. For example, a value of 40 represents 60% growth inhibition. A value of 0 means no net growth occurred over the course of the experiment. A value of -40 indicates 40% of cells at the beginning of the experiment died by the end of the experiment. A value of -100 means all cells are dead at the end of the experiment.
NCI-60 Human Tumor Cell Lines Screen was performed using the standard one-dose NCI protocol, which is described in more detail at https://dtp.cancer.gov/discovery_development/nci-60/default.htm.
Compounds with GIPRCNT values below 10 were considered active. Activity score was based on GIPRCNT using the following formula: […]
Score is 0 for GIPRCNT values of 100 or above, 50 for GIPRCNT values of 0, and 100 for GIPRCNT values of -100.

Row | Structure (SMILES) | growth
1 | CC1(C)C=CC[C@]2(C)[C@H]3CC[C@@H]4[C@H]5[C@H](C(=O)/C=C/c6cccnc6)CC[C@]5(CO)CC[C@@]4(C)[C@]3(C)CC[C@@H]12 | -100% (active)
2 | COc1cc2c(cc1-c1c(C)noc1C)ncc1nc(C3CC3)n([C@H](C)COC(F)F)c12 | 40.6% (inactive)
3 | CCCCC[C@H]1CC=C2C(=O)C(Cl)=C[C@@H]2CC=CCCCC(=O)O[C@@H](CCCCC)CC=C2C(=O)C(Cl)=C[C@@H]2CC=CCCCC(=O)O[C@@H](CCCCC)CC=C2C(=O)C(Cl)=C[C@@H]2CC=CCCCC(=O)O1 | 69.6% [8 µM] (inactive)
4 | COc1ccc2c(c1)C(Br)=C(CCO)C2c1ccccc1 (stereo not given) | 4.96% (active)
5 | Cc1cc(N(CCCNc2ccnc3cc(Cl)ccc23)Cc2ccco2)nc(N2CCOCC2)n1 | 95.3% (inactive)
6 | COc1ccc2c(c1)c(-c1nc(-c3cn(C)c4ncccc34)cs1)cn2CCN | 69.4% (inactive)
7 | Fc1cccc(-c2[nH]nc3nc(Nc4cccnc4)sc23)c1 | 61.5% (inactive)
8 | C=C(C)[C@@H]1CC[C@]2(C(=O)O)CC[C@]3(C)[C@H](CC[C@@H]4[C@@]5(C)C/C(=C/c6ccc(OC)cc6)C(=O)C(C)(C)[C@@H]5CC[C@]43C)[C@@H]12 | 19.6% (inactive)
9 | Cn1cc(-c2csc(-c3c[nH]c4ccccc34)n2)c2cccnc21 | 51.8% (inactive)
10 | COc1c(N)c2c(c([N+](=O)[O-])c1OC)C(=O)OC2 | 117% (inactive)
11 | COCCNC1=C(Cl)C(=O)c2ccccc2C1=O | 104% (inactive)
12 | O=C(NO)c1ccc(Cn2c(=O)n(CCc3ccc(O)cc3)c(=O)c3ccccc32)cc1 | 91.1% (inactive)
13 | Nc1ncnc2nc(Br)[nH]c12 | 98.7% (inactive)
14 | CC(=O)Nc1cc(F)cc(C(F)(F)F)c1Cl | 99.3% (inactive)
15 | CC1(C)CC[C@]2(C(=O)Nc3ccccn3)CC[C@]3(C)C(=CC[C@@H]4[C@@]5(C)C/C(=C/c6ccncc6)C(=O)C(C)(C)[C@@H]5CC[C@]43C)[C@@H]2C1 | -11.9% (active)
16 | Oc1cccc2ccc(N/N=C/c3cc(CN4CCCCC4)c(O)c4ncccc34)nc12 | -28.9% (active)
17 | CC(CNc1nc(Nc2ccc(Cl)c(Cl)c2)nc(C(Cl)(Cl)Cl)n1)N(C)C (stereo not given) | 6.79% (active)
18 | COC(=O)[C@]12CC[C@@H](C)[C@H](C)[C@@H]1C1=CC[C@@H]3[C@@]4(C)C[C@@H](OC(C)=O)[C@H](OC(C)=O)[C@@](C)(COC(C)=O)[C@@H]4[C@H](O)C[C@@]3(C)[C@]1(C)CC2 | 11.8% (inactive)
19 | COc1cc2c(cc1OC)C(=O)/C(=C/c1cc(-c3ccc4c(c3)OCO4)n[nH]1)C2 | -7.41% (active)
20 | Cc1ccc(NC2CC(=O)N(c3c(C)cc(C)cc3C)C2=O)c(C)c1 (stereo not given) | 101% (inactive)

Row | Structure (SMILES) | growth
21 | O=C(N/N=C\c1c(O)ccc2ccccc12)C1CC1 | 23.6% (inactive)
22 | OCC(CO)(CCl)CCl | 104% (inactive)
23 | COc1cccc(-c2nn(-c3ccccc3)cc2-c2ccnc(NCCNS(=O)(=O)c3cccc(F)c3)c2)c1 | 21.7% (inactive)
24 | O=C(/C=C/c1cccc2ccccc12)Nc1ncc(Cc2ccccc2)s1 | 20.8% (inactive)
25 | COc1cnc2c(c1)C(=O)c1c-2n(CCCNC(C)C)c(=O)c2cc([N+](=O)[O-])ccc12 | -84.5% (active)
26 | Cc1ccc2c(c1)c(-c1nc(-c3c[nH]c4ncccc34)cs1)cn2C | 98.6% (inactive)
27 | O=C(c1ccccc1)C(CN1CCOCC1)c1ccccc1 (stereo not given) | 6.83% (active)
28 | COc1ccc(/C(=C\c2ccc3c(c2)OCO3)C(=O)Nc2nc3ccccc3s2)cc1OC | 97.7% (inactive)
29 | CC(=O)c1c(C)[nH]c(-c2nc3ccc(N4CCN(C)CC4)cc3[nH]2)c1-c1ccc(N(C)C)cc1 | 19.8% (inactive)
30 | Cn1nc(-c2ccccc2)c2c(-c3ccccc3)onc2c1=O | 58.4% (inactive)
31 | Nc1c(C(=O)Nc2cccc(Cl)c2)sc2ncc(Cl)cc12 | 23.9% (inactive)
32 | C=C(C)[C@@H]1CC[C@]2(C)[C@H](CC=C3[C@@H]4CC(C)(C)CC[C@]4(C=O)CC[C@]32C)[C@@]1(C)CCCN | 88.4% (inactive)
33 | N=c1ccc2nc3c(cc(N)c4ccccc43)oc-2c1 | -94.4% (active)
34 | Cc1c(C)c2c(c(C)c1NC(=O)CCCCCCC(=O)O)CCC(C)(CCCC(C)CCCC(C)CCCC(C)C)O2 (stereo not given) | 101% (inactive)
35 | C/C(Cc1ccc(Cl)cc1)=C(/c1ccc(Cl)cc1)c1ccc(OCCN2CCCC2)cc1 | 93.8% (inactive)
36 | N#C/C(=C\c1ccc(-c2ccccc2)o1)c1nc(-c2ccco2)cs1 | 93.4% (inactive)
37 | CC1(C)C(=O)/C(=C\c2cccnc2)C[C@]2(C)[C@H]3CC[C@@H]4[C@@H](C(=O)/C=C/c5ccncc5)CC[C@@]4(C)[C@]3(C)CC[C@@H]12 | -78.8% (active)
38 | CN(C)c1ccc(N)c2ccccc12 | 67.2% (inactive)
39 | CCOC(=O)N1CCN(CCCCOc2ccc(C(C)(C)CC)cc2)CC1 | 97.3% (inactive)
40 | COC(=O)[C@]12CC[C@@H](C)[C@H](C)[C@@H]1C1=CC[C@@H]3[C@@]4(C)C[C@@H](OC(C)=O)[C@H](O)[C@@](C)(CO)[C@@H]4[C@H](O)C[C@@]3(C)[C@]1(C)CC2 | -88.3% (active)
